This excerpt belongs to a sample that is enriched for hits.
AmpC detergent: qHTS Inhibitors of AmpC Beta-Lactamase (assay with detergent) | P00811 | AmpC hydrolysis of nitrocefin, absorbance 480 nm, 0.01% Triton | Potency, µM (series often up to 114 µM), without a hit: at the top dose activity change, negative = inhibition, most hits filed as inhibitors | 370,000 tested, 0.041% active | AID 485294, 2010;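 note: potency is the fitted concentration of half-maximal effect; 0% = no-compound wells and -100% = no-enzyme wells; nearly all actives have a fitted effect of over 25% in size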
Target sequence (P00811 whole entry, looked up): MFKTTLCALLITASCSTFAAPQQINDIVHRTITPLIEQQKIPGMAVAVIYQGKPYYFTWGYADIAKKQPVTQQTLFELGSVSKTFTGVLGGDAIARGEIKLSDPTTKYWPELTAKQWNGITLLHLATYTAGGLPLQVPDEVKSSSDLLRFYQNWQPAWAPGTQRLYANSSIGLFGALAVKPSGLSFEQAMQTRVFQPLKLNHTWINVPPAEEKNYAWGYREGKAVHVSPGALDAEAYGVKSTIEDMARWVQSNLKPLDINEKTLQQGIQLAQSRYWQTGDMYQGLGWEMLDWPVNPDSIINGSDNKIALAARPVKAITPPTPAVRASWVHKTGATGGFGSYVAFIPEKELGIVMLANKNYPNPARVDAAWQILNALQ
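AmpC (5.3 nM in the dispensed reagent) in 20 mM phosphate pH 7.0 with 0.01% (detergent screen) or 0.0001% Triton X-100 was preincubated with compounds for 15 min at room temperature. Nitrocefin was then added from an 800 uM solution, and hydrolysis was followed at 480 nm.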
Shiga inhibitor: A qHTS for Small Molecule Inhibitors of Shiga Toxin | Vero cells, Shiga toxin protein synthesis inhibition reporter | inhibition, % at 38.7 µM | 290,000 tested, 9.2% active | AID 2315, 2010; in the data active = inhibition mostly above about 28%, no sharp cut-off; inactive = mostly below about 43%; note: 0% is about no effect
AmpC no deterg: qHTS Inhibitors of AmpC Beta-Lactamase (assay without detergent). AmpC nitrocefin hydrolysis, absorbance 480 nm, 0.0001% Triton. Potency, µM (series often up to 57.1 µM), inactives show top-dose activity change, negative = inhibition, most hits filed as inhibitors. 330,000 tested, 0.52% active. AID 485341, 2010;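 note: potency is the fitted concentration of half-maximal effect; plate controls were no compound for no effect and no enzyme for full effect; nearly all actives have a fitted effect of over 20% in size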
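20 mM phosphate pH 7.0 + 0.01% (detergent screen) or 0.0001% Triton X-100; 5.3 nM AmpC reagent; cpd preinc 15 min RT; nitrocefin (800 uM stock) to start; A480 q20 s × 4 min; Activity was normalised to no-enzyme and no-compound control wells.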
NS1 function inh: qHTS Assay for Inhibitors of Influenza NS1 Protein Function. AID 2326, 2010. Potency, µM (series often up to 46.1 µM), inactives show at the top dose activity, positive = more growth. 270,000 tested, 0.4% active; calls by dose curve; note: potency is the fitted concentration of half-maximal effect; actives are rising curves; nearly all actives have a fitted effect of over 50% in size
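OD600 was taken as the measure of yeast growth restored by compound in an NS1-expressing S. cerevisiae strain. Cells had been washed out of glucose medium and diluted 1:100 into galactose -URA medium, pH 6.0.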
Cycloheximide cs: Cycloheximide Counterscreen for Small Molecule Inhibitors of Shiga Toxin; AID 2314, 2010; max response, %; cell reporter, cycloheximide protein synthesis inhibition counterscreen; 300,000 tested, 12% active; in the data active = max response mostly above about 13%, no sharp cut-off; inactive = mostly below about 14%; note: read at 38.3 µM for the half of the compounds with a filed dose; 0% is about no effect
* hit, by the source's call. Unless noted, calls come from the whole dose curve; as a rule, active = well fitted curve in the direction sought with a large enough effect; inconclusive = small, poorly fitted or top-dose-only effect, or another doubt; inactive = no such curve, though single readings can be large; an effect the other way counts as inactive or inconclusive.

What do the screens show for `CCCCN(C)CCCNC(=O)C1CCN(S(=O)(=O)CCC)CC1`?
AmpC detergent: 6%

What do the screens show for `COc1ccccc1-c1cn[nH]c1-c1ccc(OCc2ccc(F)cc2)cc1O`?
AmpC detergent: 4%; Shiga inhibitor: -20; AmpC no deterg: 7.1µM*; NS1 function inh: 9%; Cycloheximide cs: -4

Results for COC(=O)c1ccc(OCC(=O)c2ccc(O)cc2O)cc1 ?
AmpC detergent: inconclusive; Shiga inhibitor: 54; AmpC no deterg: -29%; NS1 function inh: 3%; Cycloheximide cs: 11

How did Cc1ccc(/C=C2/C(=O)NC(=O)N(CC3CCCO3)C2=O)s1 (stereo unspecified) do in these assays?
AmpC detergent: -9%; Shiga inhibitor: 97*; AmpC no deterg: -34%; NS1 function inh: 16%; Cycloheximide cs: 10

Results for O=C(CCCN1C(=O)/C(=C\c2ccccc2)SC1=S)Nc1ccc(O)cc1 ?
AmpC detergent: 0%; Shiga inhibitor: 3; AmpC no deterg: -27%; NS1 function inh: -5%; Cycloheximide cs: 26*

Results for Cc1ccsc1C(=O)Nc1nccs1 ?
AmpC detergent: inconclusive; Shiga inhibitor: 60*; AmpC no deterg: -10%; NS1 function inh: -1%; Cycloheximide cs: 16*

How did O=C(Nc1nc(-c2ccc(-c3ccccc3)cc2)cs1)C1=COCCO1 do in these assays?
AmpC detergent: -12%; Shiga inhibitor: 10; AmpC no deterg: -23%; NS1 function inh: 9%; Cycloheximide cs: 7

How did O=C(NN=C1CCCC1)c1cccc(Br)c1 do in these assays?
AmpC detergent: 8%; Shiga inhibitor: 87*; AmpC no deterg: -16%; NS1 function inh: -1%; Cycloheximide cs: 26*

What do the screens show for `COc1ccc(NCc2nnc(-c3ccccc3)o2)cc1`?
AmpC detergent: -3%; Shiga inhibitor: 28*; AmpC no deterg: -13%; NS1 function inh: 14%; Cycloheximide cs: 20*

What do the screens show for `COc1cc(C(=O)NCC(c2ccc3c(c2)OCO3)N2CCN(C)CC2)cc(OC)c1OC` (stereo unspecified)?
AmpC detergent: 5%

How did Cc1cc(C)n(C(N)=NC(=O)c2ccc([N+](=O)[O-])cc2)n1 do in these assays?
AmpC detergent: -7%; Shiga inhibitor: 40*; AmpC no deterg: -5%; NS1 function inh: 5%; Cycloheximide cs: 28*

Results for Cc1nnc(-c2ccc(Oc3ccc(Cl)cc3)c([N+](=O)[O-])c2)o1 ?
AmpC detergent: -9%; Shiga inhibitor: -9; AmpC no deterg: 48%; NS1 function inh: 0%; Cycloheximide cs: -3

Results for CCCCNc1nc(Oc2ccc(OCC)nn2)nc(N2CCOCC2)n1 ?
AmpC detergent: 19%

Results for Cn1cc(Cl)c(C(=O)N/N=C/c2ccc3c4c(cccc24)CC3)n1 ?
AmpC detergent: -1%; Shiga inhibitor: 61*; AmpC no deterg: -28%; NS1 function inh: -10%; Cycloheximide cs: 29*

How did CCCC(=O)Nc1ccc(-c2nc3cc(C)ccc3o2)cc1 do in these assays?
AmpC detergent: inconclusive; Shiga inhibitor: 70*; AmpC no deterg: -3%; NS1 function inh: -70%; Cycloheximide cs: 31*

What do the screens show for `COc1cc(/C=N\NC(=O)c2ccc(-c3ccccc3)cc2)cc(OC)c1OC(C)=O`?
AmpC detergent: 4%; Shiga inhibitor: 3; AmpC no deterg: 53%; NS1 function inh: 3%; Cycloheximide cs: 18

Results for CC1=[N+](CC(=O)c2ccccc2)CCn2cccc21 ?
AmpC detergent: 2%; Shiga inhibitor: 58*; AmpC no deterg: -13%; NS1 function inh: 7%; Cycloheximide cs: 34*

How did COc1cccc(C(=O)Nc2ccc(F)cc2F)c1 do in these assays?
AmpC detergent: inconclusive; Shiga inhibitor: 59*; AmpC no deterg: -17%; NS1 function inh: -1%; Cycloheximide cs: 39*

Results for Cc1oc(-c2ccccc2F)nc1CS(=O)(=O)CC(=O)NCCCN1CC(C)CC(C)C1 (stereo unspecified) ?
AmpC detergent: 1%; Shiga inhibitor: 12; AmpC no deterg: 57%; NS1 function inh: -2%; Cycloheximide cs: -2

What do the screens show for `CCN(CC)S(=O)(=O)c1cc(Br)ccc1OC`?
AmpC detergent: inconclusive; Shiga inhibitor: -3; AmpC no deterg: -9%; NS1 function inh: 2%; Cycloheximide cs: -4

How did O=C(NC1CC2CCCC(C1)N2C(=O)Nc1ccccc1F)C1CC1 (stereo unspecified) do in these assays?
AmpC detergent: inconclusive; Shiga inhibitor: -10; AmpC no deterg: -10%; NS1 function inh: 3%; Cycloheximide cs: -9

How did O=C(Nc1cccnc1)c1cc(-c2ccc3c(c2)OCO3)on1 do in these assays?
AmpC detergent: inconclusive; Shiga inhibitor: 89*; AmpC no deterg: -9%; NS1 function inh: 7%; Cycloheximide cs: 30*

What do the screens show for `COC(=O)c1ccc(NC(=O)CSc2nc3ccc(N4C(=O)C5C6C=CC(C6)C5C4=O)cc3s2)cc1` (stereo unspecified)?
AmpC detergent: inconclusive; Shiga inhibitor: 4; AmpC no deterg: -17%; NS1 function inh: inconclusive; Cycloheximide cs: 23*

Results for Cc1c(O)ccc(/C=N/Nc2ncccc2[N+](=O)[O-])c1O ?
AmpC detergent: inconclusive; Shiga inhibitor: 141*; AmpC no deterg: -23%; NS1 function inh: -2%; Cycloheximide cs: 32*

Results for Fc1ccc(NC(=S)Nc2cc(-c3ccccc3)[nH]n2)cc1Cl ?
AmpC detergent: 4%; Shiga inhibitor: 29; AmpC no deterg: -33%; NS1 function inh: 1%; Cycloheximide cs: 12

How did O=C(c1ccc(-n2cncn2)c([N+](=O)[O-])c1)N1CCN(S(=O)(=O)c2ccccc2F)CC1 do in these assays?
AmpC detergent: 0%; AmpC no deterg: -20%

Results for CC(=O)N1CCN(c2ccc(NC(=O)c3ccc4c(c3)OCCO4)cc2Cl)CC1 ?
AmpC detergent: 3%; Shiga inhibitor: 52; AmpC no deterg: 31%; NS1 function inh: -2%; Cycloheximide cs: 28*

How did CCCCCC(=O)Nc1ccc(NC(=O)c2cc3ccccc3o2)c(OC)c1 do in these assays?
AmpC detergent: -2%

Results for CCC(C)(C)NC(=O)Cn1c(-c2ccc(C)cc2)noc1=O ?
AmpC detergent: -12%; Shiga inhibitor: -6; AmpC no deterg: -10%; NS1 function inh: 2%; Cycloheximide cs: -4

Results for COc1ccc(-c2c(C)c3ccc(O)c(CN4CCCCC4)c3oc2=O)cc1OC ?
AmpC detergent: 20%

Results for COC1=C/C(=C/c2c(N)n3cc(C)sc3nc2=O)C=CC1=O ?
AmpC detergent: -5%; Shiga inhibitor: 45*; AmpC no deterg: -50%; NS1 function inh: -1%; Cycloheximide cs: 42*

How did O=C(c1ccc(Cl)s1)N1CCN(c2ccccc2)CC1 do in these assays?
AmpC detergent: -12%; Shiga inhibitor: 28*; AmpC no deterg: -16%; NS1 function inh: -7%; Cycloheximide cs: 17*

How did CC(C)[C@@H](C)/C=C\[C@@H](C)[C@@H]1CC[C@H]2C3=CC=C4C[C@@H](O)CC[C@]4(C)[C@H]3CC[C@]21C do in these assays?
NS1 function inh: -1%

How did Cn1ccc(C(=O)Oc2ccc(C(=O)Nc3ccc(F)cc3F)cc2)n1 do in these assays?
AmpC detergent: -3%; Shiga inhibitor: 53; AmpC no deterg: 2%; Cycloheximide cs: 26*

What do the screens show for `Cc1ccc(NC(=O)c2ccc(C(=O)c3ccccc3)cc2)nc1`?
AmpC detergent: 1%; AmpC no deterg: 21%
